Hits are enriched below; roughly 4.8% of the tested compounds scored in any of these assays.
SMARCA2 act = SMARCA2 (BRM) function activators, primary screen, cell-based, luminescence, high throughput | MG213 cells, MMTV-luciferase reporter, dexamethasone, overnight | activation, % at 9.1 µM | hit rate 1% among 370,000 | AID 652017, 2013; in the data active = activation above about 7.8%
hgDAF12 agonist = H. glycines DAF-12 receptor agonists, primary screen, cell-based, luminescence, HEK293, GAL4 fusion, UAS-luciferase | Nuclear hormone receptor DAF-12 (Heterodera glycines), GAL4 fusion | HEK293 GAL4-hgDAF12 UAS-luciferase reporter, agonist luminescence; normalized to butyrate control | activation, % at 6.8 µM | hit rate 1.8% among 370,000;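 active = activation above a cutoff set at the mean of all screened compounds plus 3 SD, cut at about 10% in these data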
ssDAF12 agonist = S. stercoralis DAF-12 nuclear receptor activators, primary screen, cell-based, luminescence, HEK293, GRIP1 co-expression, lit1-tk-luc | hit rate 1% among 370,000 | activation, % at 6.8 µM | Nuclear hormone receptor DAF-12 (Strongyloides stercoralis) | HEK293 ssDAF-12/GRIP1 lit1-tk-luc reporter; % of 3 µM dafachronic acid response;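 active = activation above the mean over all tested compounds plus 3 SD, cut at about 0.9% in these data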
DAX1 inh-1 = DAX1 (NR0B1) inhibitors on StAR promoter, primary screen, cell-based, luminescence, SF-1 (NR5A1), full-length DAX-1. HEK293T StAR-luciferase reporter, SF-1/DAX-1 repression relief. inhibition, % at 6.8 µM. hit rate 1.1% among 370,000;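 active = inhibition above the mean over all tested compounds plus 3 SD, cut at about 3.6% in these data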;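 note: higher inhibition means more luminescence from relief of DAX-1 repression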
DAX1 inh-2 = DAX1 (NR0B1) inhibitors, primary screen, cell-based, HEK293, Gal4-DAX1, luciferase luminescence; Nuclear receptor subfamily 0 group B member 1 (Homo sapiens), P51843; HEK293 Gal4-DAX1 luciferase reporter; hit rate 0.99% among 340,000; inhibition, % at 6.75 µM;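 active = inhibition above the mean over all tested compounds plus 3 SD, cut at about 4.2% in these data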;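 note: inhibition shows as a rise in luminescence from relieved DAX1 repression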
Target sequence (P51843 207-470 limits assumed): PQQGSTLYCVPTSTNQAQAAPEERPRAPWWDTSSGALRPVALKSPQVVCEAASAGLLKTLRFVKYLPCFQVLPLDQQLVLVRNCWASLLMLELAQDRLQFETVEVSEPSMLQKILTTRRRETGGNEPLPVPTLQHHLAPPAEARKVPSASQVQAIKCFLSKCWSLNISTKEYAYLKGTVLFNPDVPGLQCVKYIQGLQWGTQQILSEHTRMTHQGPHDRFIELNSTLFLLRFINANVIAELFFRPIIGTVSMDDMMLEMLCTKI
hcDAF12 agonist = H. contortus DAF-12 nuclear receptor activators, primary screen, cell-based, luminescence, HEK293, lit1-tk-luc reporter. HEK293 hcDAF-12 lit1-tk-luc reporter; 0% DMSO, 100% Δ7-dafachronic acid. AID 652067, 2013. hit rate 1.4% among 370,000. activation, % at 6.8 µM;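 active = activation above the mean of all tested compounds plus 3 SD, cut at about 5.5% in these data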
LXRb hcDAF ctr = LXR agonists, Gal4 luciferase reporter, confirmation, counter-screen for hcDAF-12 agonist project, cell-based, luminescence, HEK293, H. contortus campaign | AID 743027, 2013 | shares compounds with hcDAF12 agonist | 3,400 tested, under 10 active | activation, % at 6.8 µM | HEK293 Gal4-LXR tk-luc reporter, 24 h; normalized: DMSO 0%, positive control 100%;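 active = mean percent activation of the reporter above a cutoff set as the average over tested compounds plus their standard deviation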
Target sequence (P55055 whole entry, looked up, the tested form may be a part): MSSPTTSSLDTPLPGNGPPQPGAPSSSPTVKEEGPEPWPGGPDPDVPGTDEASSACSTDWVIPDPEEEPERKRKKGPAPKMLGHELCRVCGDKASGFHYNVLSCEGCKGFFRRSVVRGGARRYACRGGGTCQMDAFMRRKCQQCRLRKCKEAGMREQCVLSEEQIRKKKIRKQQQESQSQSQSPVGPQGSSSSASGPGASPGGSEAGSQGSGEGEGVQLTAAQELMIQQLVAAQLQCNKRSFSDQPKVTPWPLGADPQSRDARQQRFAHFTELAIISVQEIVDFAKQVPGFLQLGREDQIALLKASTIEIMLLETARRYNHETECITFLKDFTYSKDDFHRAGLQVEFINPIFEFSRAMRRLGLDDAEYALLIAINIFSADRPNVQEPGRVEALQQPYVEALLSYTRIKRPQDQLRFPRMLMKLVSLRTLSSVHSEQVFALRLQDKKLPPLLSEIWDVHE
hcDAF12 ag = H. contortus DAF-12 receptor agonists, confirmation, cell-based, luminescence, HEK293, lit1-tk-luc, triplicate; shares compounds with hcDAF12 agonist; HEK293 hcDAF-12 lit1-tk-luc reporter; % of Δ7-dafachronic acid response; activation, % at 6.8 µM; hit rate 61% among 3,400; AID 743032, 2013;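 active = mean activation across triplicate tests above the threshold derived from the earlier primary screen, cut at about 5.5% in these data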
Numbers stand for hits.

`Cc1onc(-c2c(Cl)cccc2Cl)c1C(=O)NCc1ccco1` gave SMARCA2 act inactive, hgDAF12 agonist inactive, ssDAF12 agonist inactive, DAX1 inh-1 inactive, DAX1 inh-2 inactive and hcDAF12 agonist inactive.
Screening c1ccc2c(-c3nc4ncccc4o3)cccc2c1 returned SMARCA2 act inactive, hgDAF12 agonist inactive, ssDAF12 agonist inactive, DAX1 inh-1 inactive, DAX1 inh-2 inactive, hcDAF12 agonist 8.3, LXRb hcDAF ctr inactive and hcDAF12 ag 5.6.
O=C(CN1CCC(NC(=O)c2ccco2)CC1)Nc1cccc2ccccc12 was read as SMARCA2 act inactive, hgDAF12 agonist inactive, ssDAF12 agonist inactive, DAX1 inh-1 inactive, DAX1 inh-2 inactive and hcDAF12 agonist inactive.
For O=C(O)COc1ccccc1C=NNc1ccc([N+](=O)[O-])cc1S(=O)(=O)Nc1ccc(Cl)cc1 the results were SMARCA2 act inactive, hgDAF12 agonist inactive, ssDAF12 agonist inactive, DAX1 inh-1 inactive, DAX1 inh-2 inactive and hcDAF12 agonist inactive.
`O=c1c2ccccc2cnn1-c1ccc(Br)cc1` gave SMARCA2 act inactive, hgDAF12 agonist 16, ssDAF12 agonist 2.1, DAX1 inh-1 3.9, DAX1 inh-2 inactive, hcDAF12 agonist 11, LXRb hcDAF ctr inactive and hcDAF12 ag 12.
Screening CCn1cc(CNC(=O)c2cc(COc3ccc(F)cc3F)on2)cn1 returned SMARCA2 act inactive, hgDAF12 agonist inactive, ssDAF12 agonist inactive, DAX1 inh-1 inactive, DAX1 inh-2 inactive and hcDAF12 agonist inactive.
`Cc1ccc(-c2nc(N/N=C/c3ccncc3)c3ccccc3n2)cc1` gave SMARCA2 act inactive, hgDAF12 agonist inactive, ssDAF12 agonist 1.1, DAX1 inh-1 inactive, DAX1 inh-2 inactive, hcDAF12 agonist 15, LXRb hcDAF ctr inactive and hcDAF12 ag 20.
CCCCCNC(=O)C(c1ccncc1)n1c(=O)c(-c2cc3ccccc3[nH]2)nc2ccccc21 (stereo not given) was read as SMARCA2 act inactive, hgDAF12 agonist inactive, ssDAF12 agonist 0.9, DAX1 inh-1 4.3, hcDAF12 agonist 9.2, LXRb hcDAF ctr inactive and hcDAF12 ag 9.9.
For Cc1ccc(-c2nc3c4ccccc4ccn3c2CN2CCCCC2)cc1 the results were SMARCA2 act inactive, hgDAF12 agonist inactive, ssDAF12 agonist inactive, DAX1 inh-1 inactive, DAX1 inh-2 inactive, hcDAF12 agonist 6.7, LXRb hcDAF ctr inactive and hcDAF12 ag inactive.
Screening O=C(O)c1cccc(N/N=C/c2sc(N3CCOCC3)nc2-c2ccccc2)c1 returned SMARCA2 act inactive, hgDAF12 agonist inactive, ssDAF12 agonist inactive, DAX1 inh-1 inactive, DAX1 inh-2 inactive, hcDAF12 agonist 7.5, LXRb hcDAF ctr inactive and hcDAF12 ag inactive.
`O=C1NC(NS(=O)(=O)c2ccc(Cl)cc2)(C(F)(F)F)C(=O)N1Cc1cccnc1` (stereo not given) gave SMARCA2 act inactive, hgDAF12 agonist inactive, ssDAF12 agonist inactive, DAX1 inh-1 inactive, DAX1 inh-2 inactive and hcDAF12 agonist inactive.
Screening O=[N+]([O-])c1cccc2ccc(/C=C/c3ccc(F)cc3)nc12 returned SMARCA2 act inactive, hgDAF12 agonist 14.2, ssDAF12 agonist inactive, DAX1 inh-1 inactive, DAX1 inh-2 inactive, hcDAF12 agonist 8.5, LXRb hcDAF ctr inactive and hcDAF12 ag 6.0.
`COc1cc(CNc2nc3ccccc3s2)cc(OC)c1OC` gave SMARCA2 act inactive, hgDAF12 agonist inactive, ssDAF12 agonist inactive, DAX1 inh-1 inactive, DAX1 inh-2 inactive and hcDAF12 agonist inactive.
For COCC1CCCCN1C(=O)c1ccc2oc(CCCc3ccccc3)nc2c1 (stereo not given) the results were SMARCA2 act inactive, hgDAF12 agonist inactive, ssDAF12 agonist inactive, DAX1 inh-1 inactive, DAX1 inh-2 inactive and hcDAF12 agonist inactive.
For CN(C)CCNC(=O)C(=O)C1C(=O)Nc2ccccc21 (stereo not given) the results were SMARCA2 act inactive, hgDAF12 agonist inactive, ssDAF12 agonist 0.9, DAX1 inh-1 inactive, hcDAF12 agonist 8.0, LXRb hcDAF ctr inactive and hcDAF12 ag inactive.
`CCOc1ccc(N2C(=O)C(=O)/C(=C(/O)c3ccccc3)C2c2ccccc2[N+](=O)[O-])cc1` (stereo not given) gave SMARCA2 act inactive, hgDAF12 agonist inactive, ssDAF12 agonist 1.3, DAX1 inh-1 inactive, DAX1 inh-2 inactive, hcDAF12 agonist 9.4, LXRb hcDAF ctr inactive and hcDAF12 ag inactive.
For O=C(/C=C/c1ccco1)NC(=S)Nc1ccccc1O the results were SMARCA2 act inactive, hgDAF12 agonist inactive, ssDAF12 agonist inactive, DAX1 inh-1 inactive, hcDAF12 agonist 6.8, LXRb hcDAF ctr inactive and hcDAF12 ag inactive.
For CN(C)c1ccc(N=Cc2nc(-c3ccccc3)oc2OC(=O)c2ccccc2)cc1 the results were SMARCA2 act inactive, hgDAF12 agonist 13, ssDAF12 agonist inactive, DAX1 inh-1 inactive, DAX1 inh-2 inactive, hcDAF12 agonist 6.8, LXRb hcDAF ctr inactive and hcDAF12 ag inactive.
`COc1cccc(C(=O)Nc2ccc(C(=O)O)cc2)c1` gave SMARCA2 act inactive, hgDAF12 agonist inactive, ssDAF12 agonist inactive, DAX1 inh-1 inactive, DAX1 inh-2 inactive and hcDAF12 agonist inactive.
COc1ccc2[nH]cc(C3N4CC5(C)CN3CC(C)(C4)C5=O)c2c1 (stereo not given) was read as SMARCA2 act inactive, hgDAF12 agonist inactive, ssDAF12 agonist inactive, DAX1 inh-1 inactive, DAX1 inh-2 inactive and hcDAF12 agonist inactive.
Screening COc1ccc(NS(=O)(=O)c2ccc(O)c(NS(=O)(=O)c3ccc(NC(C)=O)cc3)c2)cc1 returned SMARCA2 act inactive, hgDAF12 agonist inactive, ssDAF12 agonist inactive, DAX1 inh-1 inactive, DAX1 inh-2 inactive and hcDAF12 agonist inactive.
For COc1ccc(/C(N)=N/OC(=O)c2ccc([N+](=O)[O-])c(C)c2)cc1OC the results were SMARCA2 act inactive, hgDAF12 agonist inactive, ssDAF12 agonist inactive, DAX1 inh-1 inactive, DAX1 inh-2 inactive and hcDAF12 agonist inactive.
For O=C(/C=C/c1ccc2c(c1)OCO2)c1ccccn1 the results were SMARCA2 act inactive, hgDAF12 agonist inactive, ssDAF12 agonist inactive, DAX1 inh-1 inactive, DAX1 inh-2 inactive and hcDAF12 agonist inactive.
Screening CSc1cccc(NC(=O)CCNC(=O)c2ccco2)c1 returned SMARCA2 act inactive, hgDAF12 agonist inactive, ssDAF12 agonist inactive, DAX1 inh-1 inactive, DAX1 inh-2 inactive and hcDAF12 agonist inactive.

Compound activity: PubChem BioAssay, The Scripps Research Institute Molecular Screening Center
